# tim10-1 inh – inhibits growth of tim10-1 mutant yeast; S. cerevisiae tim10-1 ts strain growth, BacTiter-Glo, 24 h; inhibition, % at 20 µM; 330,000 tested, 2.2% active;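 active = inhibition of at least 40%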;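 also: mutant grown at 25 °C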
# NLRP3 yeast inh – blocks the NALP3 inflammasome reconstituted in yeast. Yeast reconstituted NLRP3/ASC/caspase-1, beta-gal luminescence, 24 h. inhibition, % at 10 µM. 330,000 tested, 0.39% active;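 active = inhibition of 50% or more; inactive = inhibition below 50%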
# TIM10 inh – growth inhibitors of TIM10 yeast strain; S. cerevisiae TIM10 strain growth, BacTiter-Glo luminescence, 24 h; inhibition, % at 10 µM; 330,000 tested, 1.4% active; AID 463195;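 active = inhibition of 40% or more at the single tested concentration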;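 also: wild-type TIM10 isogenic control strain grown at permissive 25 °C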
# NALP1 yeast inh – blocks the NALP1 inflammasome reconstituted in yeast; S. cerevisiae NALP1/ASC/caspase-1 growth, X-gal OD620, 72 h; inhibition, % at 10 µM; 280,000 tested, 0.61% active; in the data active = inhibition mostly above about 24%, no sharp cut-off; inactive = mostly below about 32%
# tim23-1 inh – growth inhibitors of tim23-1 mutant yeast. S. cerevisiae tim23-1 growth, BacTiter-Glo luminescence, 24 h. 330,000 tested, 1.3% active. inhibition, % at 20 µM. AID 463212;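 active = growth inhibition of the mutant yeast at or above 50%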;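 also: temperature-sensitive mutant grown at 25 °C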
# PfHsp90 yeast 2 – inhibits growth of yeast expressing Plasmodium falciparum Hsp90 | 310,000 tested, 0.32% active | S. cerevisiae expressing PfHsp90, BacTiter-Glo ATP, 48 h; yeast lacking PDR1 and PDR3 efflux regulators | inhibition, % at 9.4 µM | AID 504621;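 active = every replicate shows inhibition above about 80%, whatever the replicate mean, limit read from the data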
# tim10 confirm – confirmation of TIM10 yeast growth inhibitors. inhibition, % at 10 µM. 4,600 tested, 63% active. S. cerevisiae tim10 strain growth, BacTiter-Glo luminescence, 24 h. shares compounds with TIM10 inh;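 active = inhibition of yeast growth at or above a set limit in either of two replicates at 10 µM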; also: this counterscreen used the strain with wild-type TIM10
# Hits are given with their value; . = inactive; / = not tested or not shown. A selection: hits, their analogues and other compounds. The true share with any hit is near 4.1%.
SMILES,tim10-1 inh,NLRP3 yeast inh,TIM10 inh,NALP1 yeast inh,tim23-1 inh,PfHsp90 yeast 2,tim10 confirm
CC(=O)Nc1ccc(NC(=O)C(C)Sc2nnc(C3CC3)n2-c2ccccc2)cc1 (stereo not given),.,.,.,/,.,.,/
O=C(Nc1nc(-c2ccco2)c(-c2ccco2)s1)C1CC(=O)N(c2ccc3c(c2)OCCO3)C1 (stereo not given),.,.,.,.,.,.,/
Cc1c(C(=O)N(CCC#N)c2ccccc2)sc2nc3n(c(=O)c12)CCCC3,.,.,.,.,.,.,/
Cc1ccccc1NC(=S)NC(=O)CCc1ccccc1,.,.,44,.,.,.,36
Nc1ccc(-c2nc3ncccc3o2)c(Cl)c1,.,.,41.6,.,.,.,.
O=C(/C=C(\c1ccccc1)n1cncn1)c1ccccc1,.,.,.,.,.,.,/
CC(=O)N/N=C/c1ccccc1OCCOc1cccc(C)c1,.,.,47.4,.,.,.,34.2
CC(=O)N1c2ccccc2S(=O)(=O)c2c1ccc1ccccc21,/,/,/,/,/,.,/
CC1=CC(=O)C(C(C)C)=C/C1=N/OC(=O)c1cccc([N+](=O)[O-])c1,.,.,43,.,.,.,32
COc1cccc2cc(-c3ccnc(N)n3)oc12,.,.,.,.,.,.,/
Cc1cc(/C=C(\C#N)C(=O)NC2CCCCCC2)c(C)[nH]1,/,/,/,.,/,.,/
Cc1ccc(C)c(Nc2ncccc2C(=O)NCc2cccs2)c1,.,.,44.5,.,.,.,44.1
CC(=O)c1ccc(-c2ccc(C(=O)N3CCC(C(N)=O)CC3)o2)cc1,.,.,.,/,.,/,/
COC(=O)CNC(=O)CSc1nc2sc(-c3ccccc3)cc2c(=O)n1-c1ccccc1,.,.,45,/,.,.,38
CCCCCn1c(=N)c(S(=O)(=O)c2ccc(Br)cc2)cc2c(=O)n3cccc(C)c3nc21,.,.,.,.,.,.,/
CCCCn1c(N)c(N(CCOC)C(=O)c2oc3ccc(OCC)cc3c2C)c(=O)[nH]c1=O,.,.,.,/,.,.,/
CCN(CC)c1ccc2cc(/C(N)=N/NC(=O)c3cccs3)c(=O)oc2c1,.,.,47,/,.,/,37
CCn1c(Cc2ccccc2)nnc1SCC(=O)c1c(N)n(C2CC2)c(=O)[nH]c1=O,.,.,.,/,.,.,/
Cc1n[nH]c(C)c1CCOc1ccc(C(C)C)cc1,.,.,48.5,.,.,.,29.5
CSc1ccccc1C(=O)Nc1cccc(C)c1,.,.,43.7,.,.,/,.
Cc1ccc(S(=O)(=O)/N=C(/NC(=S)Nc2ccccc2)c2ccccc2)cc1,.,.,45.7,.,.,.,.
COc1ccc(NC(=O)c2cccc(NC3=NC4CS(=O)(=O)CC4S3)c2)cc1Cl (stereo not given),.,.,.,.,.,.,/
CCc1cc(C)cc(OCCOc2ccccc2/C=N/NC(C)=O)c1,.,.,.,.,.,.,/
O=C(Nc1ccc(F)cc1)C1CCN(S(=O)(=O)c2ccc3[nH]c(=O)oc3c2)CC1,.,.,74.1,.,.,.,.
COc1cc(C2(c3ccc(O)c(OC)c3)C(=O)Nc3c(C)cc(Br)cc32)ccc1O,.,.,.,/,.,.,/
SMILES,tim10-1 inh,NLRP3 yeast inh,TIM10 inh,NALP1 yeast inh,tim23-1 inh,PfHsp90 yeast 2,tim10 confirm
CC(C)C[C@@H](CNCC(=O)[C@H](Cc1c[nH]c2ccccc12)NC(=O)c1[nH]cnc1C(=O)N[C@@H](C)CN)NC(=O)c1nc[nH]c1C(=O)N[C@@H](C)C(=O)O,/,/,/,/,/,.,/
Cc1cc(C)c2sc(C)[n+](CCCS(=O)(=O)[O-])c2c1,.,.,.,.,.,.,/
CC(C)c1ccc(NC2CCCN(C(=O)c3ccc(N4CCOCC4)cc3)C2)cc1 (stereo not given),.,.,.,.,.,.,/
CC(=O)Nc1ccc(N=Cc2c(O)ccc3ccccc23)cc1,.,.,.,.,.,.,/
Cc1cccc(Cn2ccc(NC(=O)c3ccc4c(c3)OCO4)n2)c1,.,.,40,.,.,.,34
CCOc1cc(C=O)c(Br)cc1OC1CCCC1,.,.,40.2,.,.,.,.
COC(=O)[C@H](C)N(Cc1ccc(Cl)c(Cl)c1)S(=O)(=O)CCNC1CCCC1,.,/,.,/,.,.,/
S=c1[nH]nc(-c2ccc(Cl)cc2Cl)n1Cc1ccccc1,.,.,55.9,.,.,.,.
Cc1nc(/N=C(\N)N(C)C)[nH]c(=O)c1C,.,.,.,.,.,.,/
COc1ccc2oc(=O)c(-c3nnc(N)s3)cc2c1,.,.,62.4,.,.,.,60.4
CCN(Cc1ccccc1)S(=O)(=O)c1c(C)[nH]c(C)c1C(=O)N1CCCC1,.,.,53,.,.,.,.
COc1nnc(-c2ccc(N3CCOCC3)c(NC(=O)c3ccccc3)c2)c2ccccc12,.,.,40.1,.,.,.,.
Oc1nc(Nc2cccc(Cl)c2)sc1/C=C1\C=Nc2ccccc21,.,.,44.3,.,.,.,.
O=C(Nc1nc2cc3c(cc2s1)OCCO3)c1cccs1,.,.,.,.,.,.,/
Cc1ccc(-n2cc(CCCCCCCCC(=O)O)nn2)cc1,.,.,.,.,.,.,/
O=C(NC1=NCCS1)c1csc2ccccc12,.,.,44.2,.,.,.,.
Cc1csc(NC(=O)CSc2nnnn2C)n1,.,.,.,.,.,.,/
O=C(Nc1ccc(NC(=O)c2cccs2)cn1)c1ccccc1,.,.,42,.,.,.,30
CCOC(=O)CN1C(=O)S/C(=C/c2ccc(N3CCCCC3)o2)C1=O,.,.,.,.,.,.,/
C=CCNC(=S)N/N=C(\C)c1cccc(OC)c1,.,.,40.6,.,.,.,.
Cc1ccc(NC(=O)C2CCN(C(=O)OC(C)(C)C)CC2)cc1S(=O)(=O)N1CCCCC1,.,.,56.5,/,.,.,.
CCCCN1/C(=C/c2cccc[n+]2C)Sc2cc(NC(C)=O)ccc21,.,.,.,.,.,.,/
O=C(COc1cccc2ccccc12)Nc1nc2ccccc2[nH]1,.,.,41.2,.,.,.,.
Cn1c(C(=O)N2CCCC(Nc3ccc(F)cc3)C2)cc2ccccc21 (stereo not given),.,.,.,.,.,.,/
Cc1ccc(NC(=O)C/C(N)=N/OC(=O)Nc2cccc(Cl)c2)cc1,.,.,40.3,/,.,.,.
SMILES,tim10-1 inh,NLRP3 yeast inh,TIM10 inh,NALP1 yeast inh,tim23-1 inh,PfHsp90 yeast 2,tim10 confirm
N#C/C(=C\c1cccc2ccccc12)c1nn(-c2ccccc2)c(N)c1C#N,.,.,.,/,.,/,/
Cc1cccc(C(=O)O/N=C/c2ccc(Br)cc2)c1,.,.,.,.,.,.,/
Cc1cccc(CN2CCSCC2)c1,.,.,.,.,.,.,/
C=CCSc1nnc2c(n1)[nH]c1c(C)cccc12,.,.,47,.,.,.,37
O=C(COC(=O)c1cc(Br)ccc1O)c1ccc(F)cc1,.,.,.,/,.,.,/
C=CCNC(=S)N/N=C/c1cccc([N+](=O)[O-])c1,.,.,46.6,.,.,.,40.4
COc1ccc(-n2cnc3scc(-c4ccc(OC)c(OC)c4)c3c2=O)cc1,.,.,40,.,.,.,.
Cc1cc2cc(CN(Cc3ccco3)C(=S)NCC3CCCO3)c(=O)[nH]c2cc1C (stereo not given),.,.,.,.,.,.,/

# Screening results deposited in PubChem by several laboratories.
